For test [1], the system named is Thyroperoxidase (TPO), gene 54314. The test is described as follows: CCTE_Simmons_AUR_rTPO: CCTE's Amplex UltraRed Assay for Thyroperoxidase (TPO) Inhibition, Simmons Lab (AID 2283662).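 On AC50: potency for loss of signal meaning inhibition of peroxidase activity.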 In outline: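 Rat thyroid microsomes (5 ug protein) with 25 uM Amplex UltraRed and 300 uM H2O2 in 200 mM phosphate buffer, 30 min at 37C in dark; fluorescence 544/590 nm. Eight concentrations, 5 nM–87.5 uM final, 0.5% DMSO, triplicate biological replicates.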

The nature of test [2]: CCTE_Simmons_CellTiterGLO_HEK293T: Viability Assessment in CCTE's Assays for Thyroperoxidase (TPO) Inhibition, Simmons Lab (AID 2283665).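 On AC50: cells exposed to compound for 24 h before readout; actives reduce ATP signal below DMSO vehicle meaning cytotoxicity.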 The method in brief:
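ATP depletion measured in HEK293T cells after 24 h dosing (8 concentrations, 5 nM–87.5 uM final; DMSO 0.5%) using CellTiter-Glo luminescence; curves fit for loss of signal against DMSO baseline.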

Read-out in test [3]: alkyl and aryl transferase (GSTA2), GSTA2 (gene 2939)
The test is described as follows: CLD_GSTA2_6hr: CellzDirect (CLD) Gene Expression Assay for alkyl and aryl transferase (GSTA2) at 6 hours (AID 2283666). The method in brief: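 GSTA2 transcript induction at 6 h, quantified by nuclease protection (qNPA) with chemiluminescent detection, in human liver primary hepatocytes exposed to several compound concentrations with 0.2% DMSO as baseline; phase-contrast morphology annotated apparent cytotoxicity.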

Test [4] can be described thus: Tanguay_ZF_120hpf_TR_legacy: (Legacy) Oregon State University Tanguay Lab 120 Hour Post-fertilization zebrafish Assay for Touch Response (AID 2283667). The method in brief:
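Readout is presence or absence of touch response in 120 hpf zebrafish larvae, assessed by brightfield observation after continuous static exposure at 28C. Final vehicle was 0.64% (vol/vol) DMSO.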

A short description of test [5]: CLD_ACTIN_24hr: CellzDirect (CLD) Gene Expression Assay for Baseline Control (Actin) at 24 hours (AID 2283670). The method in brief:
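This 24 h qNPA (S1 nuclease protection, chemiluminescence) actin transcript readout in cultured human liver primary cells serves as baseline control. Signal is fitted upward relative to 0.2% DMSO; chemicals tested at multiple concentrations across two donor preparations.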

Read-out in test [6]: glucuronosyltransferase (UGT1A1), UGT1A1 (gene 54658)
The test is described as follows: CLD_UGT1A1_6hr: CellzDirect (CLD) Gene Expression Assay for glucuronosyltransferase (UGT1A1) at 6 hours (AID 2283672). In outline: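 UGT1A1 mRNA induction, read by quantitative nuclease protection assay, 6 h after dosing primary human hepatocytes (two donors, 0.2% DMSO vehicle). Gain of signal fitted relative to vehicle.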

Read-out in test [7]: Cytochrome P450 2B6 (Homo sapiens) (UniProt P20813)
Description: CLD_CYP2B6_6hr: CellzDirect (CLD) Gene Expression Assay for xenobiotic metabolism (CYP2B6) at 6 hours (AID 2283677).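 Further: actives raise CYP2B6 transcript above DMSO baseline so AC50 marks an inducer.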 In outline: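 CYP2B6 transcript levels, read by chemiluminescent qNPA, were fitted for increase versus DMSO baseline; cultured human liver hepatocytes from two donor preparations were harvested 6 h after exposure to test chemicals at multiple concentrations.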

Read-out in test [8]: Cytochrome P450 2C19 (Homo sapiens) (UniProt P33261)
The test is described as follows: CLD_CYP2C19_6hr: CellzDirect (CLD) Gene Expression Assay for xenobiotic metabolism (CYP2C19) at 6 hours (AID 2283678). The method in brief: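 CYP2C19 transcript induction was quantified by quantitative nuclease protection assay with chemiluminescent read-out, 6 h after dosing. Cells were primary human hepatocytes from two donor preparations, given fresh dosing solutions daily in 0.2% DMSO vehicle. Activity was relative to DMSO.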

Test [9] can be described thus: CCTE_Padilla_ZF_144hpf_TERATOSCORE: (Legacy) CCTE's 144 Hour Post-fertilization zebrafish Assay Teratoscore, Padilla Lab (AID 2283679; active means hit-call score of the fitted dose curve at least 0.9, where 1 is the maximum; inactive means score below 0.9;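 further: zebrafish embryos with chorions exposed by immersion from 6-8 hpf to 5 dpf with daily renewal; teratogenicity score from eye scoring of death hatching and malformations at 144 hpf; higher score means more developmental defects relative to DMSO baseline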). The method in brief:
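Larvae scored by eye at 144 hpf for death, hatching and malformations after a day in clean Hanks'. Before that, daily-renewed exposure at 80 uM (0.4% DMSO, 26C) from roughly 6-8 hpf through 5 dpf, 4 embryos per chemical.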

Read-out in test [10]: xenobiotic metabolism (CYP1A2), CYP1A2 (gene 1544)
Description: CLD_CYP1A2_24hr: CellzDirect (CLD) Gene Expression Assay for xenobiotic metabolism (CYP1A2) at 24 hours (AID 2283683). The method in brief: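 CYP1A2 mRNA induction measured by quantitative nuclease protection (chemiluminescent) in human primary hepatocytes 24 h after multi-concentration chemical dosing with daily fresh solutions. DMSO (0.2%) baseline; positive-direction fitting; morphology-based cytotoxicity noted.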

Read-out in test [11]: Broad substrate specificity ATP-binding cassette transporter ABCG2 (Homo sapiens) (UniProt Q9UNQ0)
Description: CLD_ABCG2_24hr: CellzDirect (CLD) Gene Expression Assay for ABC Transporter (ABCG2) at 24 hours (AID 2283685). In outline:
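ABCG2 mRNA induction, read as gain of chemiluminescent signal over 0.2% DMSO, was measured by quantitative nuclease protection at 24 h. Cultured human liver hepatocytes were given fresh dosing solutions of test chemicals at several concentrations each day.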

Read-out in test [12]: Cytochrome P450 2B6 (Homo sapiens) (UniProt P20813)
Description: CLD_CYP2B6_24hr: CellzDirect (CLD) Gene Expression Assay for xenobiotic metabolism (CYP2B6) at 24 hours (AID 2283686). The method in brief: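 qNPA chemiluminescent measurement of mRNA at 24 hours in human primary hepatocyte cultures from two donor preparations, with daily fresh dosing and 0.2% DMSO vehicle as baseline. Morphology-based cytotoxicity flagged yes/no.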

Read-out in test [13]: sulfotransferase (SULT2A), SULT2A1 (gene 6822)
The test is described as follows: CLD_SULT2A_6hr: CellzDirect (CLD) Gene Expression Assay for sulfotransferase (SULT2A) at 6 hours (AID 2283669).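 Further: hits raise transcript level above the DMSO vehicle baseline.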 In outline:
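Measured 6 h after dosing, SULT2A1 mRNA in human hepatocyte lysates was quantified by S1 nuclease protection with chemiluminescent detection. Increases fitted against 0.2% DMSO vehicle baseline; phase-contrast cytotoxicity recorded yes/no.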

Read-out in test [14]: Cytochrome P450 2C9 (Homo sapiens) (UniProt P11712)
Description: CLD_CYP2C9_24hr: CellzDirect (CLD) Gene Expression Assay for xenobiotic metabolism (CYP2C9) at 24 hours (AID 2283688). The method in brief:
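Induction of CYP2C9 mRNA was quantified by quantitative nuclease protection assay (chemiluminescence), gain of signal versus 0.2% DMSO vehicle, 24 h after dosing. Human primary hepatocytes (two donors) received fresh chemical daily at multiple concentrations; morphology-based cytotoxicity flagged yes/no.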

Read-out in test [15]: xenobiotic metabolism (CYP1A2), CYP1A2 (gene 1544)
The test is described as follows: CLD_CYP1A2_6hr: CellzDirect (CLD) Gene Expression Assay for xenobiotic metabolism (CYP1A2) at 6 hours (AID 2283663).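 Further: potency is for induction meaning a rise in mRNA above DMSO.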 In outline: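 mRNA levels quantified by quantitative nuclease protection assay with chemiluminescence, 6 h after dosing human primary hepatocyte cultures (two donors) across several concentrations, vehicle 0.2% DMSO. Induction fitted upward versus DMSO; phase-contrast cytotoxicity annotated.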

Read-out in test [16]: Cytochrome P450 (CYP24A1_1), CYP24A1 (gene 1591)
The test is described as follows: LTEA_HepaRG_CYP24A1_1: Life Technologies and Expression Analysis (LTEA) Assay for Cytochrome P450 (CYP24A1_1) using HepaRG (AID 2283671; active means hit-call score of the fitted dose curve at least 0.9, where 1 is the maximum; inactive means score below 0.9). The settings on record: mRNA level, 48 h; actives raise or lower the signal. The method in brief:
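Cultures of human HepaRG were treated in duplicate for 48 h (0.5% DMSO vehicle, highest dose 100 uM). CYP24A1 mRNA by qRT-PCR, normalized to ACTB, GAPDH, POLR2A.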

Read-out in test [17]: xenobiotic metabolism (CYP1A1), CYP1A1 (gene 1543)
The test is described as follows: CLD_CYP1A1_24hr: CellzDirect (CLD) Gene Expression Assay for xenobiotic metabolism (CYP1A1) at 24 hours (AID 2283673). In outline: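 Transcript levels were read at 24 h by qNPA chemiluminescence in human liver primary cells. Cells got daily fresh dosing at multiple concentrations (vehicle 0.2% DMSO). Induction fitted upward against DMSO; phase-contrast cytotoxicity annotated.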

Read-out in test [18]: ABC Transporter (ABCB11), ABCB11 (gene 8647)
Description: CLD_ABCB11_24hr: CellzDirect (CLD) Gene Expression Assay for ABC Transporter (ABCB11) at 24 hours (AID 2283674; active means hit-call score of the fitted dose curve at least 0.9, where 1 is the maximum; inactive means score below 0.9). The method in brief:
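ABCB11 transcript was quantified by qNPA chemiluminescence in cultured human liver hepatocytes 24 hours after dosing. Fresh dosing solutions were applied on consecutive days, against a 0.2% DMSO vehicle. Cytotoxicity was noted by phase-contrast morphology.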

Read-out in test [19]: xenobiotic metabolism (CYP2C9), CYP2C9 (gene 1559)
The test is described as follows: CLD_CYP2C9_6hr: CellzDirect (CLD) Gene Expression Assay for xenobiotic metabolism (CYP2C9) at 6 hours (AID 2283664). In outline: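 Readout is qNPA chemiluminescence of CYP2C9 mRNA, taken 6 h after dosing of cultured human liver primary cells at several concentrations. Activity is the increase over 0.2% DMSO baseline. Morphology-based cytotoxicity flagged yes/no.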

Read-out in test [20]: ABC Transporter (ABCB1), ABCB1 (gene 5243)
Description: CLD_ABCB1_24hr: CellzDirect (CLD) Gene Expression Assay for ABC Transporter (ABCB1) at 24 hours (AID 2283684). The method in brief:
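ABCB1 mRNA induction versus 0.2% DMSO vehicle was read by qNPA chemiluminescence at 24 h. Cultured human hepatocytes from two donor preparations received daily fresh dosing, and phase-contrast cytotoxicity calls were annotated alongside the data.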

Values joined by “and” are separate entries in the source; they are usually repeats but may differ in a detail not shown here. Equal values may be shown once. Inconclusive results are not listed. Active and inactive are the calls of the source. How the source made its calls, unless noted: active means hit-call score of the fitted dose curve at least 0.9, where 1 is the maximum; inconclusive means response in the unintended direction; inactive means score below 0.9.

Sequence of Broad substrate specificity ATP-binding cassette transporter ABCG2 (Homo sapiens) (Q9UNQ0 whole entry, looked up): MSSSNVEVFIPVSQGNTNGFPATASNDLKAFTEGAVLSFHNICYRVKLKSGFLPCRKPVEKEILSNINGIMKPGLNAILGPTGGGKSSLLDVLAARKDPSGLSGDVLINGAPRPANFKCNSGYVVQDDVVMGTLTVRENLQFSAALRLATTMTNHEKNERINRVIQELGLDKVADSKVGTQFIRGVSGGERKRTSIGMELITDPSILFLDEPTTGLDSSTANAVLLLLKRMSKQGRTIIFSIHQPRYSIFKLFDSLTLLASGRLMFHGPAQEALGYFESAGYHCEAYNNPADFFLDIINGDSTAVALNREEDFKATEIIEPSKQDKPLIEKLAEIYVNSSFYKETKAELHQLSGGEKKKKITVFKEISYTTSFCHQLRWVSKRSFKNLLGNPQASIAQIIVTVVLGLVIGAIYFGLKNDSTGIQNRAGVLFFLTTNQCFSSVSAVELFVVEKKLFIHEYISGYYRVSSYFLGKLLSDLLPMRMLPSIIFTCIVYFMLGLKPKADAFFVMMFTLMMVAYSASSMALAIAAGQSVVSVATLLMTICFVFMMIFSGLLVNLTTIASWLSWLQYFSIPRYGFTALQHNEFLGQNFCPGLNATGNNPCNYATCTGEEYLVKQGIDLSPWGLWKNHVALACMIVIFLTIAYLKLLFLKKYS
Sequence of Cytochrome P450 2C19 (Homo sapiens) (P33261 whole entry, looked up): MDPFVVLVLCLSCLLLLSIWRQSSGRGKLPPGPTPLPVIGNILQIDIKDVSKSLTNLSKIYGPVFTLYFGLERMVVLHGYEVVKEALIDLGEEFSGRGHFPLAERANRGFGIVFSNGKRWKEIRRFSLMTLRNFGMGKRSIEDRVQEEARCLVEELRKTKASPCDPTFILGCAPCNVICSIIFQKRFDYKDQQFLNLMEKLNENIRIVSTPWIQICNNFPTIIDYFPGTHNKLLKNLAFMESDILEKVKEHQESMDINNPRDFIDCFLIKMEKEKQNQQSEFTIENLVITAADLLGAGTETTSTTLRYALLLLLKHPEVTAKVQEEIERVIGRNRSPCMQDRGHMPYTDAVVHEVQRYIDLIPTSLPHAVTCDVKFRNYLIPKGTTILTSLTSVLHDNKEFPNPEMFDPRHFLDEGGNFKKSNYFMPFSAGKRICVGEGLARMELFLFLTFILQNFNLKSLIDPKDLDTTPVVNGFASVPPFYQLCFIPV

On to `CCCCNC(=O)n1c(NC(=O)OC)nc2ccccc21`, for which the result in test [1], in [2], in test [3], in test [5], in test [6] and in [8] was inactive. In addition, the outcome in test [11] and in test [12] was inactive. Besides, the AC50 in [4] is 19.2 µM (active); in [7], 4.17 µM (active); in [9], 1.29 µM (active); in [10], 4.66 µM (active).
For `C=CCC1=C(C)[C@@H](OC(=O)[C@@H]2[C@@H](C=C(C)C)C2(C)C)CC1=O`, the AC50 was 54 µM (active) in [1]; 42.5 µM (active) in [2]; 20 µM (active) in test [13]; 3.51 µM (active) in [9]; 20 µM (active) in [12]. The compound was called inactive in test [3], in [4], in [11] and in test [14].
On to `C=CC1(C)OC(=O)N(c2cc(Cl)cc(Cl)c2)C1=O` (configuration not stated), for which the AC50 in test [15] was 0.828 µM (active); in test [17], 0.317 µM (active); in test [9], 145 µM (active); in test [12] it was 7.15 µM (active). Also, the compound was classed as inactive in [4], in [5], in test [16], in test [18], in [11] and in [14].
Consider `C=CCC1=C(C)C(OC(=O)C2C(C=C(C)C)C2(C)C)CC1=O` (configuration not stated), for which the AC50 in [1] was 33.6 µM (active); in test [2], 54.1 µM (active); in test [9] it was 1.54 µM (active) and 8.75 µM (active). Moreover, the compound was called inactive in test [19], in [3], in test [4], in test [13], in test [5] and in [6]. Besides, the compound was called inactive in [11] and in test [12].
For `CC1COC(Cn2cncn2)(c2ccc(Oc3ccc(Cl)cc3)cc2Cl)O1` (configuration not stated), the compound was classed as inactive in test [1], in [4], in [7] and in [11]. The AC50 in [2] was 27.9 µM (active); in [13] it was 20 µM (active); in [17], 1.94 µM (active); in test [9], 5.5 µM (active); in [12], 0.000442 µM (active).
For `CC(C)Oc1cc(-n2nc(C(C)(C)C)oc2=O)c(Cl)cc1Cl`, the result in test [3], in [4], in [13], in [6] and in [11] was inactive. The AC50 was 9.05 µM (active) in test [9] and 0.829 µM (active) in [12].
For the compound `CCOC(=O)C(Cl)Cc1cc(-n2nc(C)n(C(F)F)c2=O)c(F)cc1Cl` (configuration not stated), the result in test [19], in test [13], in test [8], in test [11] and in test [14] was inactive. For the same compound, the AC50 in [4] was 17 µM (active); in [9], 0.57 µM (active); in [12] it was 6.33 µM (active).
As for `CC(C)(C)c1ccc(CSc2cnn(C(C)(C)C)c(=O)c2Cl)cc1`, the compound was classed as inactive in [3], in test [4], in test [13], in test [5], in test [18] and in [20]. In test [11], the compound was called inactive.
With `CCOc1cc(Oc2ccc(C(F)(F)F)cc2Cl)ccc1[N+](=O)[O-]`, the result in test [3], in test [4], in [13] and in [12] was inactive. In addition, in [9], the AC50 is 13 µM (active).
Consider `CCON=C(CC)C1=C(O)CC(c2c(C)cc(C)cc2C)CC1=O` (configuration not stated), for which the result in test [3], in test [4], in test [17], in test [7], in test [8] and in test [11] was inactive. Moreover, the result in test [12] and in test [14] was inactive. Further, in [9], the AC50 was 64.2 µM (active).

Source of the values: PubChem BioAssay (EPA / NIEHS).
